Most compounds without a hit are left out; they make up all but 19% or so of the library.
TDP1 cell CPT – growth inhibition of DT40 Tdp1-/-;hTDP1 cells with camptothecin (screen for TDP1 inhibitors); 12% of 420,000 active; chicken DT40 Tdp1-/-;hTDP1 cells + 20 nM CPT, ATP luminescence, 48 h; Potency, µM (doses to about 46.2 µM), inactives show at the highest dose activity change, negative = growth inhibition, most hits filed as inhibitors; AID 686979; note: potency is the fitted concentration of half-maximal effect; % is set by controls: 0 for no effect and ±100 for the full control effect; nearly all actives have a fitted effect of over 55% in size
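Chicken DT40 Tdp1-/- cells complemented with human TDP1, 400 cells/well, exposed to compounds plus 20 nM camptothecin for at least 48 h at 37 C; viability read as ATP content by CellTiter-Glo luminescence.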
BCR signal inh – inhibitors of chronic active B-cell receptor signaling; ABC-DLBCL IkBa-CBG/CBR reporter, luminescence ratio, 4 h; Potency, µM (highest dose often 46.1 µM), inactives show at the top dose activity change, negative = inhibition, usual class: inhibitors; 0.05% of 340,000 active; AID 493014; active = well fitted inhibition curve with a large enough effect in the signal ratio, with a control signal flat, not every such curve was filed as active; inconclusive = small, poorly fitted or top-dose-only effect, or effect the other way, or a change in a side signal; the % refers to the signal ratio;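 note: potency is the fitted concentration of half-maximal effect; plate controls were basal doxycycline-induced cells for no effect and cells given 10 µM MG132 for full effect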
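Cell line TMD8 (human ABC DLBCL), stably expressing tet-inducible CBG68-IkBa fusion and CBR; IMDM/0.5% FBS; cpd up to 46 uM; dox induction, 4 h, 37C/5% CO2; dual luminescence; green/red ratio; MG132 control.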
IL1B secr inh – blocks inflammasome-driven IL-1 beta release. THP-1 LPS/ATP IL-1B secretion, AlphaLISA, 16 h; hits give low values. 4.7% of 360,000 active. activity change, % at 57.5 µM. AID 743279; in the data active = activity change below about -50%; inconclusive = mostly about -30% to -49%; note: % is set by controls: 0 for no effect and ±100 for the full control effect
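Secreted IL-1B measured by AlphaLISA bead assay after 16 h compound exposure of THP-1 cells; compounds (final up to 57.5 uM) added 1 h before LPS (250 ng/mL) and ATP (1.25 mM) stimulation; lower signal means less secretion.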
MCF10A rereplic – inducers of DNA re-replication in MCF 10A breast cells. AID 624296. Potency, µM (series often up to 46.1 µM), inactives show at the top dose activity, positive = re-replication, usual class: activators. 2.9% of 350,000 active. MCF 10A DNA re-replication, Hoechst nuclear intensity, 48 h; note: potency is the fitted concentration of half-maximal effect; % of control where 0% means no effect; nearly all actives have a fitted effect of over 50% in size
SW480 rereplic – DNA re-replication induction in SW480 cells. SW480 DNA re-replication, Hoechst DNA content imaging, 48 h. Potency, µM (top dose mostly 46.1 µM), for inactives: top-dose re-replication activation, usual class: activators. 1.8% of 340,000 active; note: potency is the fitted concentration of half-maximal effect; % of control where 0% means no effect; nearly all actives have a fitted effect of over 55% in size
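Image-based read-out: total Hoechst fluorescence of nuclei (405 nm excitation, 500-530 nm emission), with hits raising the fraction of high-intensity nuclei. SW480 colon cells incubated 48 hr with compounds at 37 C.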
TDP1 cell noCPT – qHTS for Inhibitors of human tyrosyl-DNA phosphodiesterase 1 (TDP1): qHTS in cells in absence of CPT; DT40 Tdp1-/- hTDP1 cells, no CPT, ATP luminescence, 48 h; Potency, µM (highest dose often 46.2 µM), for the others: at the top dose activity change, negative = growth inhibition, hits mostly inhibitors; 15% of 420,000 active; AID 686978, 2013; note: potency is the fitted concentration of half-maximal effect; % is set by controls: 0 for no effect and ±100 for the full control effect; nearly all actives have a fitted effect of over 55% in size
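Growth kinetics read by CellTiter-Glo luminescence after ≥48 hr at 37 °C. Cells: DT40 Tdp1-/- stably carrying human TDP1, 400 per well, compound exposure in the absence of CPT (DMSO vehicle).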
* marks the source's active call; other numbers are inactive results; ? = inconclusive; · = no result given; [ ] = remark or other dose. Unless noted, calls come from the whole dose curve; as a rule, active = well fitted curve in the direction sought with a large enough effect; inconclusive = small, poorly fitted or top-dose-only effect, or another doubt; inactive = no such curve, though single readings can be large; an effect the other way counts as inactive or inconclusive.

SMILES	TDP1 cell CPT	BCR signal inh	IL1B secr inh	MCF10A rereplic	SW480 rereplic	TDP1 cell noCPT
CCN(CC)CCCN(C(=O)c1ccco1)c1nc(-c2ccc(Cl)cc2)cs1	?	-1%	-67*	17%	?	?
CC(=C/c1ccccc1)/C=N/Nc1nc(N2CCCCC2)nc(N2CCCCC2)n1	-26%	-3%	-3	-4%	-7%	?
COc1ccccc1NS(=O)(=O)c1cccc(C(=O)N2CCN(Cc3ccc4c(c3)OCO4)CC2)c1	?	3%	1	6%	12%	?
COC(=O)c1ccsc1NC(=O)CSc1nnnn1-c1ccccc1SC	11µM*	?	-2	3%	9%	?
COc1ccc(C2NC(=O)N(C)C3=C2C(=O)N(c2cccc(C(=O)O)c2)C3)cc1 (stereo not drawn)	-13%	·	·	·	·	-5%
CCCS(=O)(=O)NC(=O)C1(C)CCN(C(=O)c2cccc(C(F)(F)F)c2)C1 (stereo not drawn)	?	·	11	·	·	-1%
Cc1sc(NC(=O)c2ccco2)c(C(c2cccnc2)N2CCCC2)c1C (stereo not drawn)	2.9µM*	-17%	-29	21µM*	?	2.3µM*
CCC(C)(C)C1CCC2(CC1)NC(=O)N(CC(=O)N1CCN(C(=O)c3ccco3)CC1)C2=O (stereo not drawn)	-29%	3%	-4	-3%	-6%	-4%
Cc1ccc(C)c(-c2ccc(=O)n(Cc3c(F)cccc3Cl)n2)c1	?	-10%	-2	?	7%	?
COCCCN(C(=O)c1ccccc1)c1nc(-c2ccc(OC)cc2)cs1	18µM*	0%	-30	2%	8%	16µM*
CCOc1[nH]c(/N=C/c2ccc(OC)cc2)c(C#N)c1C#N	-29%	·	·	·	·	-11%
Cn1nccc1C(=O)Nc1ccn(C23CC4CC(CC(C4)C2)C3)n1	21µM*	?	-12	8%	17%	15µM*
Clc1cncc(Cl)c1NNc1c2ccccc2nc2ccccc12	?	-3%	19	8%	8%	?
CCOc1ccc(-n2c(C)cc(/C=C3/C(=N)N4C(=NC3=O)SN=C4S(C)(=O)=O)c2C)cc1	?	-7%	-1	15µM*	13%	?
CN(C(=O)c1cccc(NC(=O)Cc2ccc(NC(=O)C3CCN(C(=O)c4ccccc4)CC3)cc2)c1)C1CCCC1	?	·	4	14%	-5%	?
O=C(c1ccncc1)N1CCC2(CC1)CN(C(c1ccccc1)c1ccccc1)C2	7%	·	·	·	·	-3%
NCc1cn(Cc2ccccc2)nc1-c1ccccc1	11µM*	·	·	·	·	?
COC(=O)c1c(NC(=O)c2cccc(S(=O)(=O)N3CCN(C)CC3)c2)sc(C)c1C	15µM*	1%	-77*	21µM*	?	15µM*
CC(C)CCNC(=O)c1onc(CSc2nc3ccccc3[nH]2)c1C(=O)NCCC(C)C	?	13%	-3	-19%	-10%	16µM*
Cc1cc(C)c2sc(N3CCN(C(=O)C4CC4)CC3)nc2c1	29µM*	9%	·	·	·	18µM*
COc1cc(C(=O)N2CCN(c3cccc(C(F)(F)F)c3)CC2)ccc1OCC(=O)N1CCOCC1	23µM*	·	-10	0%	-4%	21µM*
Cc1c(Cl)cccc1-n1ncc(C(=O)Nc2ccc(F)cc2F)c1C1CCN(C(=O)OC(C)(C)C)CC1	?	·	·	·	·	15µM*
Cn1c(=O)c(-c2ccc(Cl)cc2)nc2cnc(Nc3ccccc3)nc21	6%	·	·	·	·	13%
CC1(C(=O)NS(=O)(=O)c2ccccc2Cl)CCN1C(=O)c1cccc2ccccc12 (stereo not drawn)	-5%	·	-3	·	·	-4%
COc1cccc(CNC(=O)c2ccc3nc(-c4ccc(F)cc4)c(-c4ccc(F)cc4)nc3c2)c1	21µM*	10%	·	·	·	13µM*
C=CCSc1nc2c(c(=O)[nH]c(=O)n2C)n1C(C)C	-7%	?	21	2%	-2%	-26%

Bioassay records as filed in PubChem.
